Assay results: PubChem BioAssay (NCI)
The panel holds about 79,000 compounds, 15% with a hit somewhere; the sample as a whole holds those more often. Unmarked numbers belong to inactive results. Calls of active or inactive are those of the source. Cut-off read from the data, not from the text of the source: active = growth inhibition above about 70%; inactive = the rest.

Legend:
[1] = NCI Yeast Anticancer Drug Screen. Data for the rad50 strain (AID 155);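 note: 0% = growth of vehicle-only cultures of the same strain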; details: S. cerevisiae rad50 strain growth inhibition; at 50.0 µM; hits give high values
Outline: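 Vehicle-treated cultures provide the reference for the growth inhibition reported for compound-exposed, repair-deficient yeast.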

[2] = NCI Yeast Anticancer Drug Screen. Data for the mec2-1 strain (AID 157); details: S. cerevisiae mec2-1 strain, at 50.0 µM, hits give high values
Outline: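 Vehicle-treated cultures served as reference for growth inhibition of compound-exposed mec2-1 yeast.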

[3] = NCI Yeast Anticancer Drug Screen. Data for the sgs1 mgt1 strain (AID 161);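 note: 0% = growth of cultures given vehicle only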; details: S. cerevisiae sgs1 mgt1 strain, at 50.0 µM, hits give high values
Outline: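 Read-out: growth inhibition vs vehicle controls. Cells: mutant yeast strain deficient in DNA damage repair.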

[4] = NCI Yeast Anticancer Drug Screen. Data for the cln2 rad14 strain (AID 165);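 note: 0% = growth equal to vehicle treated cultures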; details: S. cerevisiae cln2 rad14 strain, at 50.0 µM, hits give high values
Outline: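 Each compound was tested on cln2 rad14 yeast. Inhibition of growth was calculated against vehicle-exposed controls.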

[5] = NCI Yeast Anticancer Drug Screen. Data for the bub3 strain (AID 167); details: S. cerevisiae bub3 mutant strain, at 50.0 µM, hits give high values
Outline: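 Mutant yeast screening strain plus compound; vehicle-treated cultures serve as the 0% inhibition reference.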

[6] = NCI Yeast Anticancer Drug Screen. Data for the mlh1 rad18 strain (AID 175); details: S. cerevisiae mlh1 rad18 strain growth inhibition; at 50.0 µM; hits give high values
Outline: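 Vehicle-treated cultures served as the reference for growth inhibition in a yeast strain carrying DNA damage repair alterations exposed to each compound.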

SMILES | growth inhibition [1] [%] | growth inhibition [2] | growth inhibition [3] | growth inhibition [4] [%] | growth inhibition [5] | growth inhibition [6]
NC(=S)N/N=C/c1ccncc1 | -25.8 | -10.6% | -17.6% | -25.9 | 9.35% | -52.9%
NC(=S)N/N=C1\CCCCC1C(O)(C(F)(F)Cl)C(F)(F)Cl (stereo unspecified) | -26.2 | -33.8% | -19.1% | -8.9 | -11.5% | -25.2%
ClCC/C(=C(/Cl)c1ccccc1)c1ccccc1 | -0.65 | 5.6% | 6.65% | 4.8 | -14.3% | 3.1%
CCCCCCCCCCCCCCCCNC(=O)C(C)O (stereo unspecified) | 23.9 | 3.2% | 17.2% | -13.9 | 7.7% | 30.4%
O=[N+]([O-])c1ccccc1S(=O)(=O)NC1c2ccccc2Oc2ccccc21 | 31.9 | 28.3% | 19.4% | 2.75 | -0.8% | 43.6%
C(#Cc1ccccc1)SC1=C(c2ccccc2)S/C(=C(\SC#Cc2ccccc2)c2ccccc2)S1 | 9.6 | 7.7% | -29.4% | 10.9 | -21.1% | -30.8%
NC(=O)SCC(=O)Nc1ccc2ncccc2c1 | -18.9 | 4.7% | -22.8% | -27.2 | -8.15% | 2.8%
CN(C)Cc1nsc(N(C)C)n1 | -4.9 | -9.1% | -34.2% | -50 | -19.1% | -13.2%
COc1nc(NC2OC(COC(C)=O)C(OC(C)=O)C(OC(C)=O)C2OC(C)=O)c(C(=O)CCl)c(=O)[nH]1 (stereo unspecified) | 3.75 | 6.5% | 8.45% | -0.4 | -2.2% | 13.7%
CSc1nc(SC)c2nc(SC)n(-c3ccccc3)c2n1 | -2.7 | -16.1% | 7.85% | -10.3 | 3.85% | -2.75%
CC(=O)NC(c1ccccc1)c1c(O)ccc2ccccc12 (stereo unspecified) | 26.6 | -2.8% | 10.8% | -33.2 | -2.5% | -5.25%
NCc1c(C(N)=O)ncn1Cc1ccccc1 | -0.95 | -3.75% | 5% | -4.15 | 7.4% | -6.05%
ClC1=C(Cl)C2(Cl)C3C(c4ccc(I)cc4C4C3C3(Cl)C(Cl)=C(Cl)C4(Cl)C3(Cl)Cl)C1(Cl)C2(Cl)Cl (stereo unspecified) | 14.6 | 15.4% | 8.8% | 14.1 | 20.6% | 16.9%
CC1C/C(=C\c2ccccc2)C(=O)/C1=C/c1ccccc1 (stereo unspecified) | -3.6 | 17.4% | 7.3% | -6.4 | -2.75% | -15.9%
O=[N+]([O-])c1cccc(-c2oc(C=Nc3ccccc3)c([N+](=O)[O-])c2-c2cccc([N+](=O)[O-])c2)c1 | -5 | -0.8% | 9.45% | 14.4 | 17.6% | 19.6%
O=c1nc(OCCO)c([N+](=O)[O-])c(C(Cl)(Cl)Cl)[nH]1 | 61.4 | 89.5% (active) | 81.7% (active) | 36.4 | 80.5% (active) | 92.3% (active)
CC1C[P+](c2ccccc2)(c2ccccc2)Cc2ccccc21 (stereo unspecified) | 3.4 | 9.75% | -8.25% | -13.4 | -1.85% | 4.6%
CCOC(=O)CNC(=O)C(CCSCc1ccccc1)NC(=O)OCc1ccccc1 (stereo unspecified) | -2.75 | 6.55% | 0.3% | 28.6 | 4.45% | 15.2%
CCNC(=O)c1csnn1 | -6.55 | -5.6% | -5.95% | 12.5 | -18.1% | 2%
Cc1ccc(S(=O)(=O)/C(C#N)=C/NC(=S)Nc2ccc(C)cc2C)cc1 | -53.7 | -26.9% | -30.8% | -41.4 | -40.5% | -41.4%
CN(C)C(=O)Nc1ccc(F)cc1 | -5.75 | -25.6% | 13.6% | -20.6 | -24.9% | -16.6%

SMILES | growth inhibition [1] [%] | growth inhibition [2] | growth inhibition [3] | growth inhibition [4] [%] | growth inhibition [5] | growth inhibition [6]
O=S(=O)(CS(=O)(=O)c1ccc(Br)cc1)c1ccc(Br)cc1 | 1.4 | 33.1% | -14.6% | 20.8 | 4.6% | 12%
Cc1cc(N(CCC#N)CCC#N)ccc1/C=C1\N=C(c2cc([N+](=O)[O-])ccc2Cl)N(c2cccc(Cl)c2)C1=O | -19.4 | -20.2% | -23.9% | -7.6 | -6.05% | -29.2%
CCN1CCC(O)(C(C(=O)O)c2ccccc2)CC1 (stereo unspecified) | 3.45 | -27% | -35% | -28.8 | -38.7% | 2.4%
CON(C)c1nc(N(C)OC)nc(N(C)OC)n1 | -8.05 | -48.2% | -28.8% | 7.85 | -22.9% | -12.5%
CCC1=C[C@H]2CN(CCc3c([nH]c4ccccc34)[C@@](C(=O)OC)(c3cc4c(cc3OC)N(C)[C@H]3[C@@](O)(C(=O)NC)[C@H](OC(C)=O)[C@]5(CC)C=CCN6CC[C@]43[C@@H]65)C2)C1 | 2.65 | -1.75% | 12.8% | -2.05 | 16.4% | -12.4%
CC1(C)CCCN1C(=O)Nc1ccc([N+](=O)[O-])cc1[N+](=O)[O-] | 4.1 | -7.7% | 5.4% | -12.6 | -4.15% | -14.1%
COc1cc(-c2cc(-c3cc([N+](=O)[O-])c(/C=N/NC(=O)c4ccncc4)o3)ccc2OC)ccc1C | 17.5 | 8.2% | -8.1% | 26.9 | 11.2% | 8.3%
O=C(NCC1CC1)NC(=O)c1c(F)cccc1Cl | -1.2 | -13% | 12.6% | 20.8 | 36.6% | 9.65%
COc1ccc(OC)c(C(N)=O)c1 | -0.1 | 13.8% | -1.25% | 0.95 | 0.85% | -2.5%
CCOC(=O)CCC(NC(=O)C(N)c1ccc([N+](=O)[O-])cc1)C(=O)NC(CCC(=O)OCC)C(=O)OCC (stereo unspecified) | -5.4 | -7.5% | 1.2% | 0.5 | -2.55% | 4.55%
O=[N+]([O-])c1ccc(F)cc1C(F)(F)F | 19.1 | -17.4% | 32.4% | -10.2 | 0.2% | 43.5%
O=C1NC(=NC2CCCCC2)C2(CCN(CCCC3(c4ccc(F)cc4)OCCO3)CC2)N1c1ccccc1 | -18.8 | -17.2% | -6.3% | 5 | -5% | -1.45%
Nc1nnnn1-c1cccc(Cl)c1 | 7.5 | 0.35% | 1.6% | -18.8 | -2.4% | 10.6%
CCOC(=O)COc1ccc(Cc2ccc3c(c2)OCO3)cc1C | -0.7 | 3.1% | -2.45% | -6.05 | 16.2% | 0.9%
N=C(N)c1ccc(C(=N)N)cc1 | -16.4 | -14.3% | -20.3% | -0.35 | -0.75% | -33.2%
COc1ccc(C2OCC(COC(C)=O)O2)cc1OC (stereo unspecified) | -11 | 6.4% | 1.2% | -17.9 | 26.5% | 10.4%
C#CC(CC(C)CC(C)(C)C)N(C)C (stereo unspecified) | 39 | 22.8% | 16.2% | 17.8 | 3.8% | 31.3%
COc1cc2cccnc2c2[nH]c(=O)c3c(c12)CCC3 | 13.9 | 9.35% | -6% | -16.4 | 7.2% | 7.25%
c1ccc(SCc2ccc3c(c2)OCO3)cc1 | 27.4 | 1.4% | 18.2% | 9.25 | 18.8% | 16.8%
NC(=O)C1C=Cc2ccccc21 (stereo unspecified) | -6.1 | -19.3% | -18.4% | -14.1 | -16.8% | -35.6%
